Laboratory results: PubChem BioAssay AID743279 (National Center for Advancing Translational Sciences (NCATS), 2014)
Hit rate of the full screen: of about 360,000 compounds, about 17,000 (4.7%) were called active. About 5% were inconclusive and are not listed. This is one part of a sample in which actives are shown more often than they occur. No stated cut-off is given here; in the data, active means activity change below about -50%; inconclusive means mostly about -30% to -49%; inactive means weaker than that.

Assay: qHTS for Inhibitors of Inflammasome Signaling: IL-1-beta AlphaLISA Primary Screen
Details: THP-1 LPS/ATP IL-1B secretion, 16 h; at 57.5 µM, stronger effect = lower value
Outline: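 THP-1 cells pretreated 1 hr with compounds (up to 57.5 uM final), then stimulated with LPS (250 ng/mL final) plus ATP (1.25 mM final); secreted IL-1B measured by AlphaLISA after 16 hr, decreased signal indicating inhibition.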
On the % scale 0 is the no-effect control and ±100 the full control effect.

Activity change, inactive:
Cc1ccc(Nc2nc(Cl)c(C=O)s2)cc1 -13.1%
CSc1ncnc2c1ncn2CCCNCc1cccs1 19.3%
COc1ccc(-n2nc3c(N4CCC(C(=O)NCc5ccccc5)CC4)nnc(C)c3c2C)cc1 -9.21%
CC(=O)c1cccc(-c2cnc3c(NC=O)cc(-c4ccc(N5CCN(C)CC5)cc4)cn23)c1 108%
O=S1(=O)CC(N2CCC(Cc3ccccc3)CC2)CN1Cc1ccccc1 (stereo not drawn) 21.9%
C[C@H]1CN([C@@H](C)CO)C(=O)CCCn2cc(nn2)CO[C@@H]1CN(C)S(=O)(=O)c1ccccc1C#N 4.98%
CCC(CO)Oc1cc(NC(=O)c2ccc(Cl)cc2)c2ncn(C(C)C)c2c1 (stereo not drawn) -3.64%
NC(=O)NC(CC(=O)NNC(=O)c1ccccn1)c1ccc(Cl)cc1 (stereo not drawn) 99.7%
CC(C)(C)C(=O)Nc1cccc(-c2ccc[nH]2)n1 -1.09%
COCCNC(=O)CSc1nc2sccc2c(=O)n1-c1ccccc1 14%
O=C1CCC/C(=N\NC(=O)NC2CCCCC2)C1 -10.6%
COc1cccc(C(=O)NNC(=O)/C=C/c2ccccc2)c1 12.5%
Cc1ccc(-c2nnc(-n3nnc4ccccc43)c3ccccc23)cc1 55.9%
O=C(Nc1cccnc1)c1ccc(Cl)cc1[N+](=O)[O-] 0%
COc1ccc(NC(=O)C(Br)C(C)C)cc1 (stereo not drawn) -18.5%
CC(C)C1Cc2[nH][nH]c(=O)c2C(c2ccc(Cl)cc2)O1 (stereo not drawn) 0.108%
CCOC(=O)c1nnn(-c2nc(OC)nc(N(C)C)n2)c1-c1ccccc1 44.9%
O=C(OCCOc1ccccc1Cl)c1cc(S(=O)(=O)N2CCCCC2)ccc1N1CCOCC1 11.6%
CCC(C)NC(=O)c1ccc(N2CCC3(CC2)OCCO3)c([N+](=O)[O-])c1 (stereo not drawn) 0.859%
COc1cc(C2C(C#N)=C(N)Oc3n[nH]c(-c4ccccn4)c32)cc(OC)c1OC (stereo not drawn) 1.38%
CCN1CN(Cc2ccccc2)CNC1=S 0.299%
CCC1NC(=O)c2cccnc2-n2c1nc1ccc(C)cc1c2=O (stereo not drawn) -3.64%
COC(=O)C1=CN(c2c(C)cc(C)cc2C)C(N)=C(C#N)C1c1cccc(F)c1 (stereo not drawn) -11.3%
O=C(Nc1ccc(S(=O)(=O)Nc2nccs2)cc1)c1cccc(S(=O)(=O)N2CCOCC2)c1 0%
Cc1ccc(S(=O)(=O)N2CCN(c3ncnc4ccccc34)CC2)cc1 -9.9%
COc1cccc(CC2(CO)CCCN(Cc3ccc(OC(F)F)cc3)C2)c1 (stereo not drawn) -9.05%
C/C(=N\Nc1nncc2ccccc12)c1ccc(Cl)c([N+](=O)[O-])c1 -6.54%
Cc1cn([C@H]2C[C@H](O)[C@@H](/C=C/C(=O)NCCCc3ccccc3)O2)c(=O)[nH]c1=O -16.4%
O=NN(CCCl)C(=O)NCCc1cccc[n+]1[O-] 15%
COc1ccc(/C=C/C(=O)NC(=S)N2CCCC(C(N)=O)C2)cc1 (stereo not drawn) -22.6%
Brc1ccc(OCCn2ccnc2)cc1 -15%
Cc1ccc(C(=O)Nc2c(-c3ccccc3)[nH][nH]c2=O)cc1 0%
CCc1nc2ccc(C(=O)N(C)Cc3ccco3)cn2c1N(C)C(=O)Cc1ccccc1 -0.908%
Cc1ccc(S(=O)(=O)N(C)c2nc3ccccc3n3c(C(C)C)nnc23)cc1 9.42%
CC1Sc2ccc(S(=O)(=O)CCC(=O)NCc3ccccc3Cl)cc2NC1=O (stereo not drawn) 18.9%
C/C(CC(=O)Nc1cccc(F)c1)=N\NC(=O)C(=O)NC1CCCCC1 -10.5%
O=C(C[C@H]1CC[C@@H](NC(=O)c2ccncc2)[C@@H](CO)O1)NCC1CC1 0.19%
Cc1nn(-c2ccccc2)c(C)c1/C=N/NC(=O)CSc1nc2ccccc2c(=O)n1-c1ccccc1 12%
Cc1ccc(F)c(S(=O)(=O)NC(=O)C2(C)CCN2C(=O)CCc2cccs2)c1 (stereo not drawn) 0.428%
O=C(Nc1cnn(Cc2ccc(Cl)cc2)c1)C1CCCC1 -16.9%
CCOC(=O)C1=C(CSc2nnnn2C)N(C)C(=O)NC1c1ccccc1 (stereo not drawn) 25.6%
CN(C)C(CNC(=O)c1cc2ccccc2o1)c1ccccc1 (stereo not drawn) -4.24%
CCN1CCN(CCNC(=O)c2ccc3c(c2)NC(=O)/C(=C\c2cccc(Cl)c2)S3)CC1 12.3%
CCc1nc(SCC(=O)NNC(=O)c2ccc(C)cc2)c2ccccc2n1 -0.629%
CC(OC(=O)c1ccc2ccccc2n1)C(=O)c1ccccc1 (stereo not drawn) 14.9%

Activity change, active:
O=C(c1cc(Cl)cc(Cl)c1)N1CCC(=O)N(C(COCc2ccccc2)Cc2ccccc2)CC1 (stereo not drawn) -74.4%
Clc1ccc2nc(CSc3ccccc3)cn2c1 -87.1%
c1ccc(CN2CCC(N=C3NN=C(c4ccc5c(c4)OCCO5)CS3)CC2)cc1 -81.5%
CCOC(=O)C1=C(C)N(C[C@@H]2CC[C@@H](Cc3ccc(-c4ccccc4)cc3)O2)C(=O)NC1c1ccc([N+](=O)[O-])cc1 (stereo partly drawn) -63.7%
CC1CCCCC1NC(=O)/C(C#N)=C/C=C/c1ccccc1[N+](=O)[O-] (stereo not drawn) -103%
O=C(Nc1ccc(Br)cn1)c1ccc([N+](=O)[O-])o1 -155%
COc1cc2c(cc1OC)C(Cc1cc(OC)c(OC)cc1[N+](=O)[O-])=NCC2 -58.9%
c1ccc(C[C@H]2CNCCN2CCC23CC4CC(CC(C4)C2)C3)cc1 -74.5%
CN(C)c1ccc(/C=C/C(=O)c2ccc(O)cc2)cc1[N+](=O)[O-] -97.8%
COc1ccc(/C=C2\CCc3ccccc3C2=O)c(OC)c1OC -71%
Oc1cc2c(cc1O)CN(C(=S)NCCc1ccc(Cl)cc1)CCC2 -66.9%
S=C(c1ccc(-c2ccccc2)o1)N1CCCCC1 -56.6%
CC1(C)CCSC(/C=C/c2ccccc2)=N1 -102%
